Assay [1] can be described thus: AP1 Signaling Pathway (AID 357; active = well fitted curve in either direction with a large enough effect, not every such curve was filed as active;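 also: ME-180 reporter cells stimulated with EGF at its EC50 level; % is scaled to controls: 0 for no effect and ±100 for the full control effect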). A digest of the protocol:
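In this screen, ME-180 cells in Opti-MEM with 0.5% dialyzed FBS received EC50 EGF and compound titrations for 5 h. AP-1 reporter beta-lactamase was detected via CCF4 ratio, giving AC50 for positive and negative modulators.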

Assay [2] concerns the target Cytochrome P450 1A2 (Homo sapiens) (UniProt P05177). The assay can be described thus: p450-cyp1a2 (AID 410; calls by dose curve;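 also: -100% = full effect of reference inhibitor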). In outline:
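Luminescent readout of luciferin formed from Luciferin-ME by human CYP1A2; data normalized against complete inhibition by 57 uM furafylline. Enzyme 20nM, substrate 100uM at Km, 100mM KPO4 buffer, 60 min reaction at room temperature.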

The nature of assay [3]: NFAT Signaling Pathway (AID 444; active = well fitted curve in either direction with a large enough effect, not every such curve was filed as active;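 also: carbachol stimulus at about its EC50 of 1 µM final; % is scaled to controls: 0 for no effect and ±100 for the full control effect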). The conditions noted are these: Jurkat NFAT-bla M1, carbachol, beta-lactamase ratio, 5 h; at 17.2 µM (top of the series) unless noted. In outline:
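Jurkat cells carrying an NFAT-driven β-lactamase reporter and co-transfected muscarinic M1 receptor were treated with compound plus carbachol (1 uM final, an EC50 level) for 5 h at 37 °C. CCF4 loading followed for 1 h at RT; 460/530 nm ratio gave %activity.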

Assay [4] is described as follows: Stat Signaling Pathway (AID 446; active = well fitted curve in either direction with a large enough effect, not every such curve was filed as active;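 also: ME-180 cervical cancer cells given 40 pM IL-6 alongside compound; SIE-controlled beta-lactamase reporter measured as 460/530 nm FRET emission ratio; % is scaled to controls: 0 for no effect and ±100 for the full control effect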). A digest of the protocol: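 ME-180 SIE-bla cells; overnight plating; cpd + IL-6 40 pM, 5 h, 37 C; LiveBLAzer 2.5 h RT; 460/530 nm emission ratio. Normalized to 300 pM IL-6 and 125 nM JAK inhibitor controls.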
For assay [5], the target named is Glucocorticoid receptor (Homo sapiens) (UniProt P04150). The assay is described as follows: GR-GFP Redistribution (AID 450;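 active = compounds whose dose series gives a full or clear partial fitted curve of increased nuclear translocation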; also: potency is read from the fitted curve at half-maximal effect). Conditions: U2OS GR-GFP nuclear translocation, laser cytometry, 2 h.
For assay [6] the target is unchanged. The assay is described as follows: GR-EFC Redistribution (AID 451; calls by dose curve; also: potency is read from the fitted curve at half-maximal effect). Conditions: CHO-K1 GR-EFC translocation, beta-gal luminescence, 2 h. In outline: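 CHO-K1 cells stably expressing nuclear-localized β-gal enzyme acceptor and GR fused C-terminally to the enzyme donor fragment; ligand-driven nuclear translocation restores β-gal by complementation. Compounds titrated up to 46 uM final, 2 h at 37 °C; luminescence read.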

Assay [7] addresses Mitogen-activated protein kinase 10 (Mus musculus) (UniProt Q61831). The assay can be described thus: JNK3 AlphaScreen Assay (AID 530; active = well fitted curve in either direction with a large enough effect, not every such curve was filed as active;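 also: kinase came from lysate of stimulated human HepG2 cells; signal reports phosphorylation of biotinylated GST-cJun 1-79 at Ser73 with 10 µM ATP; % is scaled to controls: 0 for no effect and ±100 for the full control effect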). In outline: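 Inhibitors reduce antibody binding to phosphorylated biotin-cJun, lowering AlphaScreen luminescence. Lysates from HepG2 cells pre-activated by IL-1beta plus TNF-alpha supplied JNK3; compounds were titrated.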
On the technique in general: Alpha assays give light when donor and acceptor beads are brought close together.

Assay [8] in a line: qHTS Assay for Lipid Storage Modulators (AID 1519; calls by dose curve). Conditions: Drosophila S3 cells, BODIPY lipid droplet/cell ratio, laser cytometry, cells loaded with oleic acid; for activity change, negative = inhibition: at 25.7 µM (top of the series). A digest of the protocol: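 Cells seeded at 5,000 per well were treated with compounds over a concentration series and loaded with oleic acid (400 uM, as added). Lipid droplet fluorescence (488 nm excitation, 500-530 nm channel) was read by laser-scanning cytometry and normalized to 20 uM Triacsin C.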
For orientation: In qHTS, concentration-response curves come from the screen itself.

The target in assay [9] is Ubiquitin carboxyl-terminal hydrolase 1 (Homo sapiens) (UniProt O94782). The assay can be described thus: Inhibitors of USP1/UAF1: Pilot qHTS (AID 504865).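 Also: rhodamine fluorescence freed from ubiquitin-rhodamine substrate followed over time; top concentration of the series differs between compounds; % is scaled to controls: 0 for no effect and ±100 for the full control effect; nearly all actives have a fitted effect of over 35% in size.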 A digest of the protocol: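 Enzyme-free wells gave the negative control, while test wells held 1nM USP1/UAF1 preincubated with compound for 15 min at room temperature. Ub-Rho at 150nM final started the reaction, and fluorescence at 480/540 nm was recorded kinetically.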

Assay [10] concerns the target Luciferin 4-monooxygenase (Photinus pyralis) (UniProt P08659). The assay can be described thus: Biochemical firefly luciferase enzyme assay for NPC (AID 624030).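 Also: purified P. pyralis luciferase at 10 nM with luciferin and ATP substrate; 0% = DMSO and -100% = full luciferase inhibition by PTC124 control; nearly all actives have a fitted effect of over 70% in size.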 A digest of the protocol: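 Counter-screen for direct inhibition of the luciferase enzyme by approved-drug library compounds, run at 10 nM enzyme in 50 mM Tris acetate (final). Luminescence was read within 5 min of enzyme-buffer addition and normalized to PTC124 versus DMSO (0%).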

A short description of assay [11]: S16 Schwann cell viability assay (CellTiter-Glo assay) (AID 624031).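 Also: cellular ATP luminescence as a viability measure; plate controls were DMSO-treated cells for no effect and cell-free wells for full effect; nearly all actives have a fitted effect of over 70% in size.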 A digest of the protocol:
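This viability control uses native rat S16 Schwann cells grown in DMEM plus 10% FBS. After a 24 h compound treatment at 37 °C, CellTiter-Glo luminescence reports ATP content, scaled against DMSO-treated and cell-free wells.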
(Cellular ATP, detected with luciferase, serves as a proxy for viable cell number.)

Assay [12] can be described thus: qHTS profiling for inhibitors of Plasmodium falciparum proliferation (AID 504749).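 Also: 0% = DMSO vehicle and full inhibition = artemisinin control; nearly all actives have a fitted effect of over 60% in size.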 The conditions noted are these: P. falciparum in erythrocytes, SYBR Green DNA, 72 h, at 12.8 µM (top of the series). A digest of the protocol:
(§1)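 Parasite proliferation within erythrocytes, 72 h exposure. Endpoint: SYBR Green I fluorescence after overnight lysis at room temperature. Controls: 0.29 uM artemisinin, DMSO.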

Assay [13] has as its system C2A. The assay is described as above. The conditions noted are these: P. falciparum in erythrocytes, SYBR Green DNA, 72 h; series mostly up to 12.8 µM. A digest of the protocol:
as §1

Assay [14] relates to CP191. The description is as above. Conditions: P. falciparum in erythrocytes, SYBR Green DNA, 72 h; series mostly up to 12.8 µM. In outline:
as §1

The subject of assay [15] is CP256. The description is as above. Conditions: P. falciparum in erythrocytes, SYBR Green DNA, 72 h; series mostly up to 12.8 µM. A digest of the protocol:
as §1

For assay [16], the system named is CP262. The description is as above. Conditions: P. falciparum in erythrocytes, SYBR Green DNA, 72 h; series mostly up to 12.8 µM. In outline:
as §1

In assay [17] the test system is CP268. Described as above. Conditions: P. falciparum in erythrocytes, SYBR Green DNA, 72 h; series mostly up to 12.8 µM. In outline: as §1
The subject of assay [18] is JCK. The description is as above. Conditions: P. falciparum in erythrocytes, SYBR Green DNA, 72 h; series mostly up to 12.8 µM. In outline:
as §1

The subject of assay [19] is SC27B. The assay is described as above. Conditions: P. falciparum in erythrocytes, SYBR Green DNA, 72 h; series mostly up to 12.8 µM. In outline:
as §1

Assay [20] deals with 3',5'-cyclic-AMP phosphodiesterase 4B (Homo sapiens) (UniProt Q07343). The assay can be described thus: qHTS Assay for Inhibitors of PDE-IV (AID 607; active = well fitted activation curve with a large enough effect in the main read-out, with a control signal flat, not every such curve was filed as active; also: % of control where 0% means no effect). A digest of the protocol:
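ACTOne HEK293 cells carry a modified cAMP-gated CNG channel and express endogenous PDE4; plated 1000 cells/well, compounds up to 22.9 uM final. Membrane-potential dye fluorescence (ex 535/em 590) was read; parental cells received 10 uM forskolin + 100 uM RO 20-1724.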

[21] abbreviates: measured here: cell count channel max response.
[22] abbreviates: measured here: lipid channel max response.

Inconclusive results are not listed. The source made the active and inactive calls. Unless noted, calls follow the shape of the dose curve; as a rule, active = well fitted curve in the direction sought with a large enough effect; inconclusive = small, poorly fitted or top-dose-only effect, or another doubt; inactive = no such curve, though single readings can be large; an effect the other way counts as inactive or inconclusive. Some results are limits rather than exact numbers.

Chain of Ubiquitin carboxyl-terminal hydrolase 1 (Homo sapiens) (O94782 whole entry, looked up): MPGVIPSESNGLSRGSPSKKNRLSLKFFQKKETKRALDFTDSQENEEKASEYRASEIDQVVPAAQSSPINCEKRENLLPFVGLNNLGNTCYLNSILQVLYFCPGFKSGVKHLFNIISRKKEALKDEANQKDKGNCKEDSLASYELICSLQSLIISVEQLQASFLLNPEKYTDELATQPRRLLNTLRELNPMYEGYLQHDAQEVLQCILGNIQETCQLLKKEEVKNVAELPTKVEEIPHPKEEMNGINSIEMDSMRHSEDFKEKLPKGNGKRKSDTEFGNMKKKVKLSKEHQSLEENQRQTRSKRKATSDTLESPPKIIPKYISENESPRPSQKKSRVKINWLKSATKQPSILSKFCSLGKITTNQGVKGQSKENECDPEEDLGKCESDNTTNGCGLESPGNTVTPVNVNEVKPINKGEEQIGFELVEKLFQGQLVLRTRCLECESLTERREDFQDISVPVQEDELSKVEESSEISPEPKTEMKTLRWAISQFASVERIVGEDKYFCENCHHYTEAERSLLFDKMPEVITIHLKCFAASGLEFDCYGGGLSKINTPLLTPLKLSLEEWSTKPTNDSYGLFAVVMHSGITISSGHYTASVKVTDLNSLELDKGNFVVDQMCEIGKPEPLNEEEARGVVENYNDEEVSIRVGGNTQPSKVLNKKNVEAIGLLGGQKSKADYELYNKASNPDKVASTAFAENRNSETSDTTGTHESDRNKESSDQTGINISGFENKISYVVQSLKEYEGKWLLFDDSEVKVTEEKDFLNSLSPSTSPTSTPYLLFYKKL
Chain of Cytochrome P450 1A2 (Homo sapiens) (P05177 whole entry, looked up): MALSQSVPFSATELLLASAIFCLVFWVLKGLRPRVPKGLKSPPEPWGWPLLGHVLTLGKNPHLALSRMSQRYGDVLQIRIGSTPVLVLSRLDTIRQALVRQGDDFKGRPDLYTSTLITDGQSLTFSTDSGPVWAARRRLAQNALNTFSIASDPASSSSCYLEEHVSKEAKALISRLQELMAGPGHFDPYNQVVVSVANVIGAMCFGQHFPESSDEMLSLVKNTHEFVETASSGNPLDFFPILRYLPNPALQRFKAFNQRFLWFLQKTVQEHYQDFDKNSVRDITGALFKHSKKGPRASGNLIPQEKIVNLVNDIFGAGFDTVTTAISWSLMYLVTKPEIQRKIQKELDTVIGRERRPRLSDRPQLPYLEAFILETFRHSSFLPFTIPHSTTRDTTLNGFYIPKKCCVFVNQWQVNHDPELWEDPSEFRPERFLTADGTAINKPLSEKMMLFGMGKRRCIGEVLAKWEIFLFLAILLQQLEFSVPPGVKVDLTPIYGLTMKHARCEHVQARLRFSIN
Chain of 3',5'-cyclic-AMP phosphodiesterase 4B (Homo sapiens) (Q07343 whole entry, looked up): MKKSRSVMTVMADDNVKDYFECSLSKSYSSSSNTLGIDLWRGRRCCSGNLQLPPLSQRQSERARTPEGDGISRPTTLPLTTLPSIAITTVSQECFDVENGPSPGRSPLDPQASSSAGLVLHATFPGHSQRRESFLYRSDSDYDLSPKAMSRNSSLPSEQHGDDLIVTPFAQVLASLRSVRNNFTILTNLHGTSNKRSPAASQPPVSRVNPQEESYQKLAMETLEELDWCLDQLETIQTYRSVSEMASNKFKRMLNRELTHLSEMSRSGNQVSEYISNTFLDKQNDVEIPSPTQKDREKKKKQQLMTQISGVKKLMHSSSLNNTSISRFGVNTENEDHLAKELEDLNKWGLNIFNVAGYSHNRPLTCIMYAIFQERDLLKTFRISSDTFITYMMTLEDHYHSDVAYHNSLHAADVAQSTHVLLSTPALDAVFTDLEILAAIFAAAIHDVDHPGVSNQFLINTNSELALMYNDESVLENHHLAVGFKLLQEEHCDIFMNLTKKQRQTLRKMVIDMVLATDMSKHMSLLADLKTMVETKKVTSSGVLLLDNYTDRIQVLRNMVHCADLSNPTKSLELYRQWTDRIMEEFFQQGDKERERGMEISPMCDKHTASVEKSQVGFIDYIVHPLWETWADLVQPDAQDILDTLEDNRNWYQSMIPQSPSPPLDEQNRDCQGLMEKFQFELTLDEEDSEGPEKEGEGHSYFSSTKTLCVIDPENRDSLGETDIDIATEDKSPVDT
Chain of Glucocorticoid receptor (Homo sapiens) (P04150 whole entry, looked up, the tested form may be a part): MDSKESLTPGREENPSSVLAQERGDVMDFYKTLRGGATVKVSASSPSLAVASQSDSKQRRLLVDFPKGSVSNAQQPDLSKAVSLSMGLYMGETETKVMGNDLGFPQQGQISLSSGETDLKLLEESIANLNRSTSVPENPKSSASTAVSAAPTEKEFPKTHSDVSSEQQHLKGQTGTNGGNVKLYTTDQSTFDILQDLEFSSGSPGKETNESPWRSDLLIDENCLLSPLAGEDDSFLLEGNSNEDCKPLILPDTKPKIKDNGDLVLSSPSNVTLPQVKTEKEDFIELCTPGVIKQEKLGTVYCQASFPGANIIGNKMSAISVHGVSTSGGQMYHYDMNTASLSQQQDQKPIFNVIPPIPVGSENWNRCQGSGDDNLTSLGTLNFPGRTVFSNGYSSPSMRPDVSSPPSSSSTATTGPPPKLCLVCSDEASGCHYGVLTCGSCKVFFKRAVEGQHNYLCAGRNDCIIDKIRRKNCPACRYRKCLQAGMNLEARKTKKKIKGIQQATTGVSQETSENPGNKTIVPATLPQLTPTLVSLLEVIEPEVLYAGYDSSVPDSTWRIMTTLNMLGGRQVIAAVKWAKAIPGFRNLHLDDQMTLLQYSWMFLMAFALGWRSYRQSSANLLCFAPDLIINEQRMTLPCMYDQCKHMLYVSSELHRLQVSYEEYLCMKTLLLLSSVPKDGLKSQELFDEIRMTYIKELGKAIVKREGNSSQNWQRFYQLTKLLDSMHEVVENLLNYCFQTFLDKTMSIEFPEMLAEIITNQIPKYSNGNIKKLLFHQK
Chain of Luciferin 4-monooxygenase (Photinus pyralis) (P08659 whole entry, looked up): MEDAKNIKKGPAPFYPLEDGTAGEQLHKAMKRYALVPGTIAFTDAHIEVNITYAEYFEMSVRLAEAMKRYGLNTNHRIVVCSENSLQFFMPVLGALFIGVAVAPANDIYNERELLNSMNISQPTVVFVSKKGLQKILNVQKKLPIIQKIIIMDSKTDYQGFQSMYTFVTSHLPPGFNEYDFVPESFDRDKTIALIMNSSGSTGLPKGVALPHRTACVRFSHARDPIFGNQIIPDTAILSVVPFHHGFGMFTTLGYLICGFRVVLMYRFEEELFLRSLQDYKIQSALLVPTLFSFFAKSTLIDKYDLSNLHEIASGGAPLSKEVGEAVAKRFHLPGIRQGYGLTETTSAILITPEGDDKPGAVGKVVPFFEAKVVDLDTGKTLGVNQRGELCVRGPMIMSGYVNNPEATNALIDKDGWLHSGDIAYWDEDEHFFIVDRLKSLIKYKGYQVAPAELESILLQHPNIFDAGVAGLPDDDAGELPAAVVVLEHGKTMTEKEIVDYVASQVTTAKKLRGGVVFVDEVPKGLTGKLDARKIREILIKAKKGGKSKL

As for `CCC(=O)O[C@@]1(C(=O)CCl)[C@@H](C)C[C@@H]2[C@H]3CCC4=CC(=O)C=C[C@@]4(C)[C@]3(F)[C@@H](O)C[C@@]21C`, the molecule was called inactive in [1] and in assay [4]. The Potency result in [2] and in assay [7] was “inactive” throughout. The activity change, negative = inhibition is -1.76% (inactive) in assay [3] and -3.93% (inactive) in assay [8]. The values for the Potency in assay [5] and in assay [6] were 0.000621 µM (active) and < 5.9e-06 µM (active), respectively. Moreover, the values for the max response in assay [8] (setting [21]) and in assay [8] (setting [22]) were -18.1% and -15.8%, respectively.
In the case of `CO[C@H]1[C@@H](OC(N)=O)[C@H](O)[C@@H](Oc2ccc3c(O)c(NC(=O)c4ccc(O)c(CC=C(C)C)c4)c(=O)oc3c2C)OC1(C)C`, the outcome in assay [1], in assay [4] and in assay [11] was inactive. Also, the Potency entry in assay [2], in assay [7], in assay [9], in assay [10], in assay [13] and in [14] was “inactive” throughout. In addition, the Potency result in assay [15], in [16], in [17], in assay [18] and in [19] was “inactive” in each case. The activity change, negative = inhibition in [3] is -13.7% (inactive); in [8], -1.82% (inactive). Besides, the Potency in assay [6] was > 20.6 µM (inactive). The max response in [8] (setting [21]) was -8.07%; in [8] (setting [22]), -8.17%. Besides, the activity, negative = inhibition is 4.79% (inactive) in [12] (parasite line A) and -4.42% (inactive) in [12] (parasite line B).
Regarding `Nc1ccccc1S(N)(=O)=O`, the molecule was classed as inactive in assay [1], in [4] and in assay [20]. Also, the Potency entry in assay [2], in assay [7] and in assay [9] was “inactive” each time. Further, the activity change, negative = inhibition in assay [3] is -3.4% (inactive); in [8], -3% (inactive). The Potency in assay [5] and in assay [6] was > 20.6 µM (inactive) throughout. The figures for the max response in [8] (setting [21]) and in [8] (setting [22]) were -21% and -21.4%, respectively.
As for `CNc1ncnc2c1ncn2[C@@H]1O[C@H](CO)[C@@H](O)[C@@H]1O`, the result in assay [1], in assay [4] and in assay [20] was inactive. Also, the Potency result in [2], in [7] and in [9] was “inactive” in each case. The activity change, negative = inhibition is -5.4% (inactive) in assay [3] and -4.48% (inactive) in assay [8]. Moreover, the Potency in [5] and in [6] was > 20.6 µM (inactive) throughout. Further, the max response in assay [8] (setting [21]) is -18.6%; in assay [8] (setting [22]), -24.1%.
In the case of `CC[C@H](CO)NCCN[C@@H](CC)CO`, the molecule was called inactive in [1], in [4], in [20] and in [11]. Moreover, the Potency entry in assay [2], in assay [7], in assay [9], in assay [10], in assay [13] and in assay [14] was “inactive” each time. In addition, the Potency entry in assay [15], in assay [16], in [17], in [18] and in assay [19] was “inactive” throughout. The activity change, negative = inhibition in assay [3] was -11.9% (inactive); in assay [8], -0.966% (inactive). Moreover, the max response in [8] (setting [21]) came to 4.79%; in assay [8] (setting [22]) it was 4.52%. For the same molecule, the activity, negative = inhibition in assay [12] (parasite line A) is -3.07% (inactive); in assay [12] (parasite line B), 5.7% (inactive).
Take `CC(C)(C)CC(C)(C)c1ccc(OCOCCOCCO)c(Cc2cc(C(C)(C)CC(C)(C)C)cc(Cc3cc(C(C)(C)CC(C)(C)C)ccc3OCOCCOCCO)c2OCOCCOCCO)c1`: the molecule was classed as inactive in assay [1] and in [4]. Moreover, the Potency entry in assay [2] and in assay [7] was “inactive” each time. The activity change, negative = inhibition in assay [3] was -20.3% (inactive); in assay [8], -6.93% (inactive). The Potency in assay [5] and in assay [6] was > 20.6 µM (inactive) each time. Besides, the max response is -10.1% in assay [8] (setting [21]) and -15.2% in [8] (setting [22]).

The record behind these values is PubChem BioAssay (NCATS).
